Assays:
Experiment in all cases: PBM binding z-score (relative to random genomic background probes); higher = stronger binding; sequences stand for … in GC…GCGATTGACAGCGTAGAATGAAGG
[1] = system: RARb homodimer (NR concentration 270 nM)
Procedure, shortened: (§1)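 Binding z-scores take random background probes as their reference. They come from custom Agilent 4×180K protein-binding microarrays incubated 1 h with ligand-free nuclear receptor dimers, with antibodies against each partner (one per run) detecting binding. Scanned fluorescence was regression-normalized.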

[2] = system: RARg:RXRa (NR concentration 270 nM, RXRa partner concentration 90 nM)
Procedure, shortened: as §1

[3] = system: RARg homodimer (NR concentration 270 nM)
Procedure, shortened: as §1

[4] = system: RXRa DBDmut IVT, anti-RXR (DBD mutation: RXRa K156A/R161A, NR concentration 90 nM)
Procedure, shortened: as §1

[5] = system: RXRa homodimer (NR concentration 180 nM)
Procedure, shortened: as §1

[6] = system: THRa:RXRa (NR concentration 90 nM, RXRa partner concentration 90 nM)
Procedure, shortened: as §1

[7] = system: THRa homodimer (NR concentration 90 nM)
Procedure, shortened: as §1

[8] = system: VDR homodimer (NR concentration 270 nM)
Procedure, shortened: as §1

Sequence | PBM binding z-score [1] | PBM binding z-score [2] | PBM binding z-score [3] | PBM binding z-score [4] | PBM binding z-score [5] | PBM binding z-score [6] | PBM binding z-score [7] | PBM binding z-score [8]
CGTCCAAGGTCATCAGGTCAGTGAAAGCGACGTG | 5.08 | 6.56 | 6.99 | 4.23 | 6.63 | 4.34 | 3.86 | 3.8
GGAACGAGGGCATTCGAGTTAATAGCATGGCGAT | 0.504 | 1.33 | 1.59 | 2.83 | 1.09 | 3.22 | -0.196 | 2.58
CAATCTAGGTCAAGGTCAAAGTCGGTTTGTGCCA | 5.05 | 5.89 | 6.37 | 3.25 | 5.61 | 4.65 | 4.37 | 4.3
CCTAGCAGGCCAGGCTCACTCAAGCATTTCGCTT | -0.944 | -0.644 | -0.705 | 0.0454 | -0.649 | -0.789 | -0.705 | -0.911
TAGCCTAGGTCATTCAGGGACCAGTATAGAAAGC | 2.63 | 3.94 | 4.11 | 1.43 | 2.72 | 4.26 | 0.615 | 1.19
GCTGCTAGGTGAACTGATGGTCAGCTAAAGCTCG | 0.715 | 0.956 | 0.47 | -0.22 | 0.333 | 1.03 | -0.574 | -0.742
GATACAGGGTCAGCTAGAGCCCAGAGTATGGAAA | 2.3 | 4.4 | 4.33 | 1.25 | 4.08 | 2.43 | 0.0746 | 0.264
TCTGCTAGGTCAACGACGGTCAGCTAATCTGCTA | 3.74 | 4.42 | 5.58 | 1.13 | 2.74 | 3.48 | 0.555 | -0.198
ACTAGCAGGCCCAGGGTCACTCAAGATTAGTCCG | 2.58 | 2.39 | 2.01 | -0.284 | 2.78 | 2.73 | 1.17 | 1.14
TCTTGTAGATCAAGCAGGTTAAAAAAGCCTGAGT | 0.112 | 0.141 | -0.124 | 0.493 | 0.566 | 0.589 | -0.577 | 0.272
CGTCAAAGTTCAACTATGGTAACGTAAAGCACGC | 4.39 | 5.88 | 6.65 | 4.74 | 4.82 | 3.57 | 0.175 | 4.04
CATCAAAGTTCAACTAAGGTAACGTAAAGCACGC | 4.32 | 5.94 | 6.82 | 4.67 | 5.76 | 5.1 | 2.29 | 4.37
ACTTACGGGGCAACGAGGTTATAGCACGCGTATA | 1.13 | 1.75 | 1.76 | 1.63 | 1.73 | 2.08 | 0.279 | 1.72
CCTAGCAGGCAAGGGTCACTCAAGCATTTCGCTT | 3.46 | 4.12 | 3.63 | 0.602 | 4.6 | 2.36 | -0.309 | 0.817
TCTGCTAGGTCAACGATGCTCAGCTAATCTGCTA | 2.66 | 3.76 | 4.76 | 0.989 | 2.18 | 2.47 | 0.23 | -0.64
GCTTGGAGATCAAGGTTAAGAAAGACTAAGCTAA | 0.301 | 0.332 | 0.139 | -0.28 | 1 | 1.16 | -0.468 | 0.0219
CCTAGCAGGCCAATCTGGGACACTCAAGGCTTGA | -0.286 | -0.31 | 0.0826 | -0.25 | -0.458 | 3.08 | -0.247 | -0.728
CCGACTGGGGCACAAGGTTACCATAAGCCAGCCC | 1.59 | 1.46 | 1.12 | -0.589 | 0.82 | 1.37 | 0.35 | -0.201
AGGATGAGGTTACCAAAGATCAGGGAAACGCTTG | 1.18 | 1.94 | 1.65 | 0.402 | 2.51 | 2.67 | 1.29 | 0.534

Sequence | PBM binding z-score [1] | PBM binding z-score [2] | PBM binding z-score [3] | PBM binding z-score [4] | PBM binding z-score [5] | PBM binding z-score [6] | PBM binding z-score [7] | PBM binding z-score [8]
TAGCCTAGGTCATTCGGGGGCCAGTATAGAAAGC | 3.39 | 6.55 | 5.25 | 2.13 | 3.58 | 4.17 | 1.48 | 2.32
TCTTGTAGATCAACAGGAGGTTAAGACAGATCGA | 0.499 | 0.964 | 0.323 | 0.507 | 0.916 | 0.703 | -0.723 | -0.102
ATCTCTAGGTAAAGATAGTGCAGTGAATGCAAAT | -0.372 | 0.0561 | 0.36 | -0.368 | 0.254 | 0.223 | -0.337 | -0.144
ATATGTCGGTTAGCTGGGGTCATTCAGACTAGGC | 3.58 | 3.65 | 2.68 | 1.59 | 5.28 | 4.56 | 3.31 | 4.56
TCTAGTTGCTCAAAGGTCACACACTCGAAATGCG | 5.02 | 5.93 | 5.78 | 1.88 | 6.66 | 3.76 | 1.89 | 2.12
TCTGCTAGGTCAACGATGGTCAGCCAATCTGCTA | 3.23 | 4.3 | 5.2 | 1.06 | 2.55 | 3.16 | 0.561 | -0.316
CTTAGCAGGCCAATCTGGGTCACTCAAGGCTTGA | 2.2 | 0.952 | 1.3 | 0.294 | 0.782 | 3.77 | 0.497 | -0.119
TAGAGTAGGTTAGTCGGGGCATTCAGCCAACATA | 0.711 | 0.539 | 0.52 | -0.0578 | 0.327 | 1.42 | 0.443 | 1.03
ATCTATAGGTAAAGTTCAGTGAAAGATCGATAGA | 2.35 | 2.02 | 2.38 | 1.21 | 1.51 | 0.707 | -0.456 | 1.95
TCATATAGGTAAACAGGTGAAACTCCGTAAGTTA | 0.92 | 0.806 | 0.575 | 1.37 | 1.47 | 0.984 | 0.268 | 0.307
CGAACTAGGTCAAGGGCAGTGAATCTCCGCACGC | 3.25 | 3.74 | 4.64 | 1.59 | 2.35 | 2.98 | 0.986 | 0.718
TTACCAAGGTGAGCTGAGGGCGTTGATCCAACTC | 0.362 | -0.0631 | -0.0832 | -0.14 | 0.126 | 3.36 | 0.287 | 0.247
ACTAGCACGCCAAGTTTGGGTCACTCAAACAAAG | 1.5 | 0.693 | 0.804 | -0.276 | 0.756 | 2.02 | 0.988 | -0.0889
TAGCCTAGGTCATTCTGGGGCCAGTATAGAAAGC | 2.94 | 4.85 | 3.81 | 1.87 | 2.52 | 3.62 | 0.956 | 1.11
GCTTGTTGATCAAGGTTAAGAAAGACTAAGCTAA | 0.2 | 0.237 | 0.0786 | 0.0866 | 0.387 | 1.23 | -0.213 | -0.369
CGTCAAAGTTCAACTAAGGTACCGTAAAGCACGC | 4.34 | 5.81 | 6.61 | 4.77 | 5.35 | 4.81 | 0.671 | 4.06
GCTAGCAGGCCATTTGGCTCACTCAATGACGGGC | -1.05 | -0.42 | -0.0728 | 0.0311 | -0.355 | -1.69 | -1.04 | -0.733
CCTTACGGGTCAAGGTTATAGTACGGGTGGTACG | 3.37 | 4.78 | 4.42 | 1.09 | 5.14 | 3.08 | 1 | 1.71
AGAATGAGGTTAAGATCAGGTAAACAGAATACAT | 0.989 | 2.66 | 1.76 | 1.17 | 2.81 | 3.55 | 1.36 | 0.461

Sequence | PBM binding z-score [1] | PBM binding z-score [2] | PBM binding z-score [3] | PBM binding z-score [4] | PBM binding z-score [5] | PBM binding z-score [6] | PBM binding z-score [7] | PBM binding z-score [8]
TGCATGAGGTTATAAGATCAGGGAACGTTGCAAA | 0.168 | 1.64 | 1.08 | 1.32 | 1.84 | 1.93 | 0.273 | 0.679
CGTCCAAGGTCAGCAGGCCAGTGAAAGCGACGTG | 4.1 | 5.07 | 5.77 | 2.47 | 3.86 | 3.74 | 1.89 | 1.25
TCTCGGAGGACACGCAAGGTCAGAGCTCGACATC | 3.96 | 3.16 | 3.84 | 1.23 | 2.01 | 4.25 | 2.64 | 1.06
CGAACGAGGGCATGAGTAGATAGCAAATGCCGAT | 0.586 | 1.22 | 1.57 | 2.03 | 0.713 | 0.742 | -0.437 | 0.55
TCTTGTATATCAAAGGTTAAGAAAGCCGAAGCCT | 1.82 | 1.98 | 1.32 | 0.935 | 2.92 | 1.58 | 0.181 | 0.26
TCGAGTAGGTTAGTCGGAGCATTCAGCCAACATA | -0.533 | -0.461 | -0.343 | -0.252 | -0.401 | -0.658 | -0.781 | -0.514
CGTCCAAGGTCAGAGAGGTCAATGAATGCCGAGT | 5.42 | 7 | 7.52 | 3.55 | 6.58 | 4.53 | 2.88 | 6.88
CCGACTGGGGCAGAAAAGTTACCATACCATCCGG | -0.232 | -0.197 | 0.109 | -0.438 | -0.0105 | -0.43 | -0.509 | -0.39
CCTTACGGGTCAAGGTTATAGCTCGGGTGGTACG | 3.57 | 4.65 | 4.28 | 0.811 | 4.81 | 3.01 | 1.1 | 1.18
ATATGTAGGTTAGCTGGGGTAATTCAGACTAGGC | 0.856 | 0.69 | 0.761 | 0.642 | 0.773 | 3.87 | 0.672 | 0.606
GGAACGAGTGCATTCGAGTTGATAGCATGGCGAT | -0.91 | -0.352 | 0.0126 | 3.87 | -0.0218 | 1.92 | -1.23 | 4.44
TCTAGCAGTCCAGAGGGTCACTCAAGAGGTACGG | 2.78 | 2.4 | 1.91 | 0.0371 | 2.54 | 1.79 | 0.000359 | 0.904
AGAATGAGGTTACCAAAGATCAGGGAGACGCTTG | 0.689 | 2.21 | 1.8 | 1.28 | 2.77 | 2.86 | 0.711 | 0.443
CCGACTGGGGCAAAGGTTACCATACTCAGTACGA | 2.22 | 3.52 | 1.78 | 0.712 | 3.67 | 1.78 | -0.211 | -0.204
AGAATGAGGTTACCAAGGATCAGGGAAACGCTTG | 1.02 | 1.94 | 1.65 | 0.704 | 2.62 | 2.94 | 1.1 | 0.508
TCTATTAGTTGAAGGGCAACAGACGAGTCCGTTT | 1.14 | 0.634 | 0.745 | 1.68 | 0.567 | 0.209 | 0.0682 | 1.55
TCGAGTAGGATACCAATGGGGCATTCAGCTTTCT | -0.451 | -0.58 | -0.482 | 0.0326 | -0.263 | -1.38 | -1.03 | -1.09
GGAACGAGGGCAAGTTGAAAGCAGAGTTTGATGG | 1.57 | 1.12 | 1.98 | 2.41 | 0.747 | 1.12 | 0.0724 | 1.92
